# In the library only some 15% were active in any assay of this set; here they are far more common.
# VP16 counter – Gal4-VP16 reporter inhibition counter-screen; actives 3.5% (n = 310,000); AID 2546; Potency, µM (series often up to 53.6 µM), inactives show top-dose activity, negative = inhibition, hits mostly inhibitors; Drosophila S2 Gal4-VP16 UAS-luciferase, luminescence, 20 h;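 note: Gal4-VP16 expression switched on by copper sulfate through the metallothionein promoter; nearly all actives have a fitted effect of over 50% in size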
# TDP1 cell noCPT – qHTS for Inhibitors of human tyrosyl-DNA phosphodiesterase 1 (TDP1): qHTS in cells in absence of CPT; AID 686978, 2013; Potency, µM (top dose mostly 46.2 µM), for the others: at the top dose activity change, negative = growth inhibition, actives largely listed as inhibitors; DT40 Tdp1-/- hTDP1 cells, no CPT, ATP luminescence, 48 h; actives 15% (n = 420,000); note: nearly all actives have a fitted effect of over 55% in size
#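 DT40 Tdp1-/-;hTDP1 cells, no CPT (DMSO vehicle only), 400 cells/well; compounds pin-transferred; ≥48 hr, 37 °C; CellTiter-Glo 30 min RT dark, luminescence read.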
# DT40 TDP1 CPT – DT40-hTDP1 cell growth loss with CPT; chicken DT40 Tdp1-/-;hTDP1 cells + 20 nM CPT, ATP luminescence, 48 h; Potency, µM (top dose mostly 46.2 µM), for the others: top-dose activity change, negative = growth inhibition, most hits filed as inhibitors; actives 12% (n = 420,000); AID 686979; note: nearly all actives have a fitted effect of over 55% in size
#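 Chicken DT40 Tdp1-/- cells stably complemented with human TDP1 were seeded at 400 cells/well in medium containing 20 nM camptothecin, exposed to pin-transferred compounds, and grown at 37 °C for at least 48 hr. Viability was read as ATP luminescence.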
# RORgamma inh – ROR gamma (mouse) transcription inhibition | Drosophila S2 Gal4-RORgamma UAS-luciferase reporter, 20 h | Potency, µM (top dose mostly 53.6 µM), for inactives: at the highest dose activity change, negative = inhibition, most hits filed as inhibitors | actives 5.4% (n = 310,000); note: nearly all actives have a fitted effect of over 60% in size
#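 Using a luciferase readout, inhibitors were identified by reduced reporter activity in Drosophila cells coexpressing a copper-inducible Gal4–ROR gamma fusion and UAS-driven Photinus luciferase, incubated 20 hr after 700 uM copper sulfate.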
# 12-LOX inh – blocks human arachidonate 12S-lipoxygenase; AID 1671190; Potency, µM (doses to about 108 µM), for inactives: at the top dose activity change, negative = inhibition, most hits filed as inhibitors; actives 1.1% (n = 580,000); purified 12hLO, xylenol orange hydroperoxide absorbance
# Target sequence (P18054 whole entry, looked up): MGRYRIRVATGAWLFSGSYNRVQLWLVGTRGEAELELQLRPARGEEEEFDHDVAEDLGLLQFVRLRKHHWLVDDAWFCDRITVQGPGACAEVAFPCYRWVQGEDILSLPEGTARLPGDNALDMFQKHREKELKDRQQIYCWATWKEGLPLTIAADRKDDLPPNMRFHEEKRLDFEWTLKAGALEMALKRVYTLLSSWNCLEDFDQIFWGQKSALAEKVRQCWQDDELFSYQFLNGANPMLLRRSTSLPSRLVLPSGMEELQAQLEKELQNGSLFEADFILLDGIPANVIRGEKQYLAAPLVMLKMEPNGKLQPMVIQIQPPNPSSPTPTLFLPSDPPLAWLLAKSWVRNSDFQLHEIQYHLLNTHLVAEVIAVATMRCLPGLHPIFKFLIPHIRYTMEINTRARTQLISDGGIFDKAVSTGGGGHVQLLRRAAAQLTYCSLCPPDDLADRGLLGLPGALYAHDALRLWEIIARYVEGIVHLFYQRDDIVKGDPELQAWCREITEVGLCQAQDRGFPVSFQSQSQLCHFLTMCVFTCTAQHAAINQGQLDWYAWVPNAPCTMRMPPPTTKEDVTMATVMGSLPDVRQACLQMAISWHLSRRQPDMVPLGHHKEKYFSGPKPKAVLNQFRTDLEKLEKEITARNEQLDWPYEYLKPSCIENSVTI
#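 Purified human 12hLO at 150 nM in 25 mM Hepes, 0.01% Triton X-100, pH 7.0, preincubated 15 min at room temperature with compound. Reaction started with 40 uM arachidonic acid, 30 min at room temperature. Hydroperoxide measured by Fe-xylenol orange, 573/405 nm absorbance ratio.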
# ELG1 DNA repair – ELG1-dependent DNA repair inhibition; HEK293T ELG1-luciferase reporter, luminescence, 16 h; DNA damage induced by 5-fluorouridine; Potency, µM (titrated, usually from 46.1 µM), inactives show at the highest dose activity change, negative = inhibition, usual class: inhibitors; actives 2.3% (n = 330,000); AID 504467; note: nearly all actives have a fitted effect of over 55% in size
#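 Overnight (16 hr) co-exposure of 2,000 cells/well to 5-fluorouridine and compound at 37 °C preceded detection. Luciferase was quantified via ONE-Glo luminescence; loss of signal denotes inhibition.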
# Numbers without * were called inactive; u = inconclusive; x = no result given; [ ] = dose if it differs, or a comment. Calls come from the whole dose curve; as a rule, active = well fitted curve in the direction sought with a large enough effect; inconclusive = small, poorly fitted or top-dose-only effect, or another doubt; inactive = no such curve, though single readings can be large; an effect the other way counts as inactive or inconclusive. % is set by controls: 0 for no effect and ±100 for the full control effect; potency is the fitted concentration of half-maximal effect.
SMILES,VP16 counter,TDP1 cell noCPT,DT40 TDP1 CPT,RORgamma inh,12-LOX inh,ELG1 DNA repair
Cc1nc(N/N=C/c2ccc(O)cc2)c2cnn(-c3ccccc3)c2n1,5%,23µM*,u,42%,0%,-22%
Cc1ccc(-c2ccc3nnc(CNC(=O)c4cccc(C(F)(F)F)c4)n3n2)cc1,x,x,x,x,36%,x
CC(OC(=O)c1cccs1)C(=O)Nc1nc(-c2ccccc2)cs1 (configuration not stated),6%,u,u,u,-21%,u
COc1ccccc1CNC(=O)CSCc1cnn(-c2ccccc2)c1-n1cccc1,-11%,16µM*,u,23%,-4%,u
C=CCNC(=S)Nc1ccc(Cl)cc1,u,u,u,16µM*,-19%,6%
COc1cc(/C=C/C(=O)N2CCCc3ccccc32)cc(OC)c1OC,2%,u,u,11%,-21%,8.2µM*
COc1ccc(NC(=O)C(=O)c2c[nH]c3ccc(Br)cc23)cc1,x,x,x,x,-3%,x
CCOC(=O)c1cnc2ccc(C(=O)OC)cc2c1NCCc1ccc(OC)c(OC)c1,-26%,18µM*,u,-15%,-15%,15µM*
O=C(c1nc(-c2ccccc2)n(-c2ccccc2)n1)N1CCN(S(=O)(=O)c2ccccc2)CC1,-5%,u,-30%,13%,0%,18µM*
Brc1ccccc1-c1nc2c3ccccc3ncn2n1,x,u,u,x,174%,u
COc1ccc(S(=O)(=O)N(C)C)cc1NC(=O)C1CCN(c2ncnc3sc(C)c(C)c23)CC1,x,9.2µM*,21µM*,x,-3%,x
O=C(NC1=NCCS1)C12CC3CC(CC(C3)C1)C2,22µM*,-34%,-3%,7.1µM*,-1%,9%
Cc1oc(-c2ccc3c(c2)OCCO3)cc1C(=O)NCC(=O)O,u,-19%,2%,7.1µM*,-15%,u
O=C(CCSc1nc(-c2ccco2)cc(C(F)(F)F)n1)N1CCN(c2ccccn2)CC1,-2%,16µM*,u,10%,1%,u
CC(C)OCCCn1c(SCc2cccc(Br)c2)nc2c(sc3ccccc32)c1=O,x,-2%,13%,x,-17%,x
CCc1ccc(C(=O)Nn2cnc3ccccc3c2=O)cc1,-12%,-21%,5%,-3%,0%,u
CCN(CC(=O)Nc1ccccc1C(F)(F)F)C(=O)c1ccc(-n2nc(C)c(CCC(=O)OC)c2C)cc1,x,21µM*,u,x,0%,x
COC(=O)c1[nH]c2c(c1C)C(=O)CC(c1cc(OC)c(OC)c(OC)c1)C2 (configuration not stated),u,12µM*,23µM*,u,16%,-18%
CC1Cc2ccccc2N1C(=O)CSc1ncc(-c2ccc(F)cc2)n1C (configuration not stated),3%,u,u,-11%[10 µM],-2%,u
COc1ccc(-c2noc([C@@H]3CCCN3C(=O)Cc3ccccc3C)n2)cc1OC,x,x,x,x,35%,x
COc1cc(/C=C/C(=O)N2CCCCC2=O)cc(OC)c1OC,7.9µM*,3.8µM*,3µM*,7.1µM*,x,x
CCOC(=O)c1c(N2C(=O)CC(Sc3ccccc3C(=O)O)C2=O)sc(C)c1C (configuration not stated),-1%,u,23µM*,-28%,u,2%
CCOC(=O)c1[nH]c2c(c1C)C(=O)CC(c1ccc(OCC)c(OC)c1)C2 (configuration not stated),6%,u,-25%,2%,4%,0%
CCc1noc(C)c1C(=O)N1CCN(c2cccc(C)c2C)CC1,x,15µM*,u,x,-20%,1%
CC(C)c1ccc(NC(=O)C2(C)Cc3c(-c4cccc(C(N)=O)c4)ccnc3O2)cc1 (configuration not stated),x,u,u,x,1%,x
SMILES,VP16 counter,TDP1 cell noCPT,DT40 TDP1 CPT,RORgamma inh,12-LOX inh,ELG1 DNA repair
C#CC(c1ccccc1)(c1ccccc1)n1ccnc1,x,23µM*,u,x,15%,x
CC(=O)c1ccc(NC(=O)O[C@@H]2CO[C@H]3[C@@H]2OC[C@@H]3n2nnnc2-c2ccc(CN3CCOCC3)cc2)cc1,x,x,x,x,0%,x
O=C(CNC(=O)c1ccccc1Cl)NCC(c1cccs1)N1CCOCC1 (configuration not stated),x,-2%,-6%,x,-3%,7%
CCOc1ccc(NC(=O)CN2CCCC2c2cccs2)cc1S(=O)(=O)N1CCCCC1 (configuration not stated),x,15µM*,15µM*,x,-11%,15µM*
CCCCN(C(=O)CSc1nnc(Nc2ccc(C)c(C)c2)s1)c1c(N)n(Cc2ccccc2)c(=O)[nH]c1=O,-12%,u,18µM*,-2%,-13%,11%
COc1ccc(-n2nnnc2C(c2ccnc3ccccc23)N2CCN(C/C=C/c3ccccc3)CC2)cc1 (configuration not stated),x,4.6µM*,7.3µM*,x,u,x
COC(=O)c1ccc2c(c1)nc1n2[C@@H](CNC2CCCCC2)COC1,x,x,x,x,26%[176 µM],x
O=C(NC1CC1)c1ccccc1OCC1CCCN(Cc2cccc3[nH]ccc23)C1 (configuration not stated),x,x,x,x,-13%,x
Cc1oc(-c2cccc(F)c2)nc1CN1CCCN(C(=O)c2ccco2)CC1,2%,-29%,-16%,-7%,u,-7%
CC(=O)c1ccc(-c2cc([C@H]3[C@H]4C=CC[C@@H](C)[C@@H]4C(=O)N3Cc3ccccc3)ccc2F)cc1,-8%,13µM*,15µM*,-23%,0%,-15%
COC(=O)c1sccc1NC(=O)CN(C)NS(=O)(=O)c1ccc(Cl)cc1,3%,18µM*,u,1%,u,-2%
CO[C@H]1C[C@@H](O)C12CCN(C(=O)c1oc(COc3ccccc3)cc1C)CC2,x,x,x,x,41%,x
Cc1ccc(NC(=O)CC(C)(C(=O)O)c2ccccc2)c(O)c1 (configuration not stated),x,x,x,x,-18%,x
O=C(N/N=C/c1ccccn1)c1ccncc1,3%,11%,2%,1%,5%,u
CC1=C(C(N)=O)C(c2cccnc2)n2nc(SCc3ccccc3F)nc2N1 (configuration not stated),x,x,x,x,13%,x
Cc1ccc2c(C(=O)NCc3ccccc3Cl)cc(NC(=O)C(C)C)cc2n1,x,x,x,x,55%,x
COC(=O)c1c(-c2cccs2)csc1NC(=O)COc1ccc(C(C)(C)C)cc1,x,21µM*,15µM*,x,-14%,x
CCCCN(CCCC)c1ccc(Cn2ccc3ccccc32)cc1,x,8.9µM*,7.9µM*,x,x,x
Cc1c(C(=O)C(=O)Nc2ccc(C(N)=O)cc2)c2ccccc2n1C,x,x,x,x,2%,x
COC(=O)CCCn1c(C)cc(C(=O)CCl)c1C,-80%,10µM*,6.5µM*,8.9µM*,-18%,13%
CCc1ccc(CNC(=O)COC(=O)c2ccc(Cl)cc2)cc1,x,x,x,x,1%,x

# Bioassay records: PubChem BioAssay, National Center for Advancing Translational Sciences (NCATS)
